# High-throughput results deposited in PubChem BioAssay by National Center for Advancing Translational Sciences (NCATS).
# HCMV antiviral: inhibitors of human cytomegalovirus. HFF cells, HCMV-luciferase reporter, 72 h; stronger effect = lower value. activity change, negative = inhibition, % at 57.5 µM. actives 4.5% (n = 410,000); in the data active = activity change below about -60%; inconclusive = no clear call, values can overlap the other calls; inactive = above about -39%
#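 Two-dose cell screen: HFF monolayers treated with compounds and infected with luciferase-expressing HCMV at 1 PFU/cell, 72 h at 37C, then lysed for luciferase measurement.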
# FMDV inh: antivirals against foot and mouth disease virus | AID 1159524 | Potency, µM (doses to about 57.9 µM), without a hit: top-dose activity change, negative = inhibition, actives largely listed as inhibitors | actives 1.2% (n = 410,000) | FMDV antiviral cell-based qHTS; calls by dose curve; tested in HEK293T cells; note: read-out not given here; potency is the fitted concentration of half-maximal effect; nearly all actives have a fitted effect of over 45% in size
# Vaccinia mCherry: inhibitors of vaccinia virus infection (mCherry reporter signal). Vaccinia virus mCherry reporter infection, fluorescence. Potency, µM (titrated, usually from 36.5 µM), without a hit: top-dose activity change, negative = inhibition, actives largely listed as inhibitors. actives 0.63% (n = 310,000); calls by dose curve; tested in A549 cells; note: potency is the fitted concentration of half-maximal effect; nearly all actives have a fitted effect of over 35% in size
# Giardia FBPA inh: blocks Giardia fructose-bisphosphate aldolase activity; A8B2U2; purified Giardia FBPA; Potency, µM (titrated, usually from 59.6 µM), inactives show at the highest dose activity, negative = inhibition, usual class: inhibitors; actives 0.71% (n = 290,000); AID 2451; note: potency is the fitted concentration of half-maximal effect; nearly all actives have a fitted effect of over 55% in size
# Target sequence (A8B2U2 whole entry, looked up): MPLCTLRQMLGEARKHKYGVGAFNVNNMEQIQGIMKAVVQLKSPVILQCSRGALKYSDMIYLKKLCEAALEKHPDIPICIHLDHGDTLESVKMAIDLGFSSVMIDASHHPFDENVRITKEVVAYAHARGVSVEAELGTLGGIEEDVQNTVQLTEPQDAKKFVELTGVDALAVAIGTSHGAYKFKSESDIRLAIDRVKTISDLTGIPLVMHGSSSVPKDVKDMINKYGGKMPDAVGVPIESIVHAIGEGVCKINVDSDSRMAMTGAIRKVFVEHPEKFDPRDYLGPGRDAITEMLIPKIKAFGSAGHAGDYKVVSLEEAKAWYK
#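 Giardia FBPA (40 nM reagent) was preincubated 10 min at RT with compound (up to 57.5 uM final), then substrate plus GAPDH/TPI/NAD/arsenate coupling system with diaphorase/resazurin was added; resorufin fluorescence (525/598 nm) was read after 20 min.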
# HCV inhibitor: HCV inhibition; Huh7.5.1 HCVcc-Cre infection, luciferase reporter, 44 h; Potency, µM (titrated, usually from 41.8 µM), for the others: at the top dose activity change, negative = inhibition, hits mostly inhibitors; actives 3.4% (n = 340,000); note: potency is the fitted concentration of half-maximal effect
#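 Compounds are dispensed onto cells plated 4 h earlier at 1,000 per well, with HCVcc-Cre virus (about 0.5 moi) added next. Following 44 h of culture, luminescent signal is measured for 15 sec after 15 min with substrate at room temperature.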
# VACV Venus inh: inhibitors of vaccinia virus (Venus reporter) | Vaccinia virus Venus reporter expression, fluorescence | Potency, µM (top dose mostly 36.5 µM), for the others: at the highest dose activity change, negative = inhibition, hits mostly inhibitors | actives 0.46% (n = 330,000); calls by dose curve; tested in A549 cells; note: potency is the fitted concentration of half-maximal effect; nearly all actives have a fitted effect of over 30% in size
# * hit, by the source's call; i = inactive; ? = inconclusive; nt = no result given; ! = a repeat was not active; [ ] = remark or other dose. Most compounds without a hit are left out; they make up all but 7.5% or so of the library. Unless noted, calls come from the whole dose curve; as a rule, active = well fitted curve in the direction sought with a large enough effect; inconclusive = small, poorly fitted or top-dose-only effect, or another doubt; inactive = no such curve, though single readings can be large; an effect the other way counts as inactive or inconclusive. % is set by controls: 0 for no effect and ±100 for the full control effect.
SMILES,HCMV antiviral,FMDV inh,Vaccinia mCherry,Giardia FBPA inh,HCV inhibitor,VACV Venus inh
CN(C)N=Nc1nc2c([nH]1)c(=O)n(C)c(=O)n2C,7,1%,-48%,-21%,-7%,-4%
COc1ccccc1N1CCN(C(=O)c2noc(C)c2[N+](=O)[O-])CC1,0,-12%,nt,nt,24%,nt
c1ccc2c(c1)CC/C2=N/Nc1nc2ccccc2[nH]1,-112*,-35%,-29%,-20%,?,-18%
COc1ccc(/C=C(\NC(=O)c2ccccc2)C(=O)NC2CCS(=O)(=O)C2)cc1 (stereo not given),-18,-9%,-12%,2%,2%,-3%
CCN(CC)C(=O)OCCc1cc2ccccc2c(=O)o1,27,9%,-24%,nt,-3%,-13%
Cc1nn(Cc2c(Cl)cccc2Cl)c(C)c1NC(=O)c1cnn2c(C(F)F)cc(-c3ccccc3)nc12,-8,0%,-21%,0%,-11%,-16%
NS(=O)(=O)c1ccc2nc(-c3ccccc3)c(-c3ccccc3)nc2c1,9,-22%,-11%,9%,?,-6%
CCOC(=O)c1ccc(NC(=O)c2cccc(S(=O)(=O)N3CCN(C(C)=O)CC3)c2)cc1,-40,1%,-5%,5%,10µM*,6%
COc1ccc(N2CCN(C(=O)c3ccc(NC(=O)C4=CSCCO4)cc3)CC2)cc1,nt,-1%,nt,-3%,-3%,nt
CCNC(=O)C1CCN(c2nnc(C)c3c(C)n(-c4ccc(OC)cc4)nc23)CC1,1,-13%,-17%,nt,nt,-3%
O=C(OCc1nnc(-c2ccc([N+](=O)[O-])cc2)o1)C1CCN(C(=O)c2ccc(F)cc2)CC1,0,-20%,nt,nt,0%,nt
Brc1cc(-c2ccccc2)nc(-c2ccccc2)n1,25,-5%,i[7.34 µM],nt,11µM*,-1%[7.34 µM]
Cc1ccc(C)c(CN2C(=O)C(O)(c3c[nH]c4ccccc34)c3ccccc32)c1 (stereo not given),-30,-16%,-20%,nt,nt,-21%
CCOC(=O)c1c(NC(N)=O)sc(C)c1C,66,-17%,nt,-3%,0.89µM*,nt
CCN(CC)C(=O)[C@H]1C[C@H](CC(=O)NC/C=C(\C)CCC=C(C)C)C(=O)N2CCc3c([nH]c4cc(-c5ccco5)ccc34)[C@]12C,-28,-1%,?,nt,-1%[8.37 µM],13µM*
COc1cc2c(cc1OC)C1=NC(=O)CN1C(SCc1ccccc1C)=N2,?,-23%,nt,0%,?,nt
COc1ccc(Nc2cc(C)c3cc(NC(=O)Cc4ccc(Cl)cc4)ccc3n2)cc1,-22,-25%,-20%,nt,nt,?
O=C(NCC(c1ccccc1)c1ccccc1)c1nn(-c2ccccc2Cl)nc1CO,-92*,?,-13%,nt,nt,-21%
CCSc1ncc(Cl)c(C(=O)N(Cc2ccccc2)Cc2ccco2)n1,-100*,-15%,i,nt,nt,-23%
O=C1CC(C(=O)N2CCCc3ccccc32)CN1c1ccc(Cl)cc1 (stereo not given),?,-29%,9%,2%,14%,10%
CCC(C)c1ccccc1NC(=O)COC(=O)c1ccc2[nH]c3c(c2c1)CCCC3 (stereo not given),-100*,28µM*,?,-3%,?,?
O=C(Nc1ccc2c(c1)N(S(=O)(=O)c1cccs1)CCC2)c1c(F)cccc1Cl,-27,3%,-10%,nt,14µM*,-24%
COc1ccc(-c2nnc(C3CCN(C(=O)c4ccccc4F)CC3)o2)cc1,-105*,?,-12%,nt,nt,-14%
COc1cc(OC)cc(C(=O)N[C@H](C(=O)Nc2cc(C)cc(C)c2)C(C)C)c1,-76*,6%,8%,3%,?,7%
CCN(CC)C(=O)CSc1nc2c(sc(=S)n2-c2ccccc2OC)c(=O)n1-c1ccccc1,?,-26%,i,14%,-20%,-12%
SMILES,HCMV antiviral,FMDV inh,Vaccinia mCherry,Giardia FBPA inh,HCV inhibitor,VACV Venus inh
O=Cc1ccc(OC(=O)/C=C/c2ccccc2)cc1,19,10%,nt,11%,7%,nt
Cc1c(C(=O)O)nnn1-c1ccccc1,-5,0%,nt,9%,12%,-21%
Cc1cc(C)cc(NC(=O)C(=O)NCC2CCCO2)c1 (stereo not given),11,54%,nt,2%,9%,nt
CCN(CC)c1ccc(NC(=O)CN2C(=O)CSc3ncccc32)c(C)c1,-86*,?,i,-9%,3.5µM*,-12%
CC(C)N(C(=O)[C@H]1C[C@H](CC(=O)NCCCN(C)C)C(=O)N2CCc3c([nH]c4cc(CCC(=O)N(C)C)ccc34)[C@]12C)C(C)C,-14,-5%,-10%,nt,0.32µM*,-4%
O=C(CSc1cn(CCNC(=O)c2cccs2)c2ccccc12)NC1CCCCC1,-13,-29%,i,-2%,?,-12%
COc1ccc(NC(=O)c2cccc(N3C(=O)C4C5C=CC(C6CC56)C4C3=O)c2)c(OC)c1 (stereo not given),-18,-30%,-5%,nt,-29%,-17%
Cc1cc(Cl)c(S(=O)(=O)N2CCN(c3ccc(F)cc3)CC2)cc1OCC(=O)NC1CCCCC1,-98*,?,nt,1%,0.79µM*,nt
CCOC(=O)c1ccc(-n2[nH]c(-c3ccccc3)cc2=O)cc1,30,?,nt,-1%,14µM*,nt
CCN1CCN(c2ncc3c(n2)CCN(Cc2ccccc2C)C3)CC1,-5,-19%,-16%,nt,nt,-16%
O=C(NNC(=O)c1ccc([N+](=O)[O-])o1)c1ccccc1,-92*,-14%,nt,-20%,?,?
COc1ccc(NC(=O)CCCN2C(=O)CCn3nc(-c4cn(C)c5ccccc45)cc32)cc1,6,-25%,-19%,nt,nt,-4%
CCc1cccc(C)c1NC(=S)NCc1ccc2c(c1)cc(C)n2C,-91*,-13%,?,-1%,?,-1%
CCOC(=O)C1(CCOC)CCN(C/C=C/c2ccccc2OC)CC1,10,?,nt,nt,11µM*,nt
CC(C)c1ccc(Nc2ncc3c(n2)CCN(C(=O)Nc2ccc(F)c(Cl)c2)C3)cc1,-75*,?,-29%,nt,nt,?
CCOC(=O)C(=CNc1cc(Cl)c(-c2ccco2)c(Cl)c1)C(=O)OCC,9,-26%,nt,-4%,13µM*,nt
CSC1SCC2C(=O)N(C)C(C(C)C)C(=O)OCC(NC(=O)c3cnc4ccccc4n3)C(=O)NC(C)C(=O)N(C)C1C(=O)N(C)C(C(C)C)C(=O)OCC(NC(=O)c1cnc3ccccc3n1)C(=O)NC(C)C(=O)N2C (stereo not given),-99*,0%,?,nt,?,0.0035µM*
CC(C)(C)c1ccc(C(=O)CC(=O)c2cc(Cl)ccc2O)cc1,-83*,7%,nt,-3%,11µM*,nt
Cc1cccc(C)c1NC(=O)CN1C(=O)S/C(=C\c2cccn2-c2cccc(C(=O)O)c2)C1=O,-73*,-10%,i,-3%,2%,-14%
COc1cc(S(=O)(=O)n2cnc(C)c2)ccc1Br,-29,17%,-1%,-2%,-5%,-9%
O=S(=O)(c1ccc(-c2csc(Nc3ccc(Br)cc3)n2)cc1)N1CCCC1,-73*,?,-28%,7%,?,?
